# Read-outs that look alike come from different tables or passages of the source.
# Assays:
# Conditions in all cases: n = 1
# CHEK2 = system: CHEK2
# CIT = system: CIT
# CLK1 = system: CLK1
# CLK2 = system: CLK2
# CLK3 = system: CLK3
# CLK4 = system: CLK4
# CSF1R-autoinhibited = system: CSF1R-autoinhibited
# CSF1R = system: CSF1R
# CSK = system: CSK
# CSNK1A1L = system: CSNK1A1L
# CSNK1A1 = system: CSNK1A1
# CSNK1D = system: CSNK1D
# CSNK1E = system: CSNK1E
# CSNK1G1 = system: CSNK1G1
# CSNK1G2 = system: CSNK1G2
# CSNK1G3 = system: CSNK1G3
# CSNK2A1 = system: CSNK2A1
# CSNK2A2 = system: CSNK2A2
# CTK = system: T1, CTK
# T1 construct: gene MATK
# DAPK1 = system: DAPK1
# [1] = concentration: 1 μM, replicates: in singlicate
# 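Also: KINOMEscan kinase panel screen.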
compound,measurement,setting,value
CN(C)CCN(C)C(=O)c1cc(-c2ccncc2)c(-c2ccc(Cl)c(O)c2)o1.Cl.Cl [SB-710397],%Inh,CHEK2; [1],12%
same,%Inh,CIT; [1],21%
same,%Inh,CLK1; [1],18%
same,%Inh,CLK2; [1],0%
same,%Inh,CLK3; [1],9%
same,%Inh,CLK4; [1],25%
same,%Inh,CSF1R-autoinhibited; [1],0%
same,%Inh,CSF1R; [1],3%
same,%Inh,CSK; [1],0%
same,%Inh,CSNK1A1L; [1],20%
same,%Inh,CSNK1A1; [1],62%
same,%Inh,CSNK1D; [1],90%
same,%Inh,CSNK1E; [1],93.4%
same,%Inh,CSNK1G1; [1],0%
same,%Inh,CSNK1G2; [1],0%
same,%Inh,CSNK1G3; [1],14%
same,%Inh,CSNK2A1; [1],0%
same,%Inh,CSNK2A2; [1],4%
same,%Inh,CTK; [1],0%
same,%Inh,DAPK1; [1],4%
Cc1ccc(NC(=O)Nc2cccc(Cl)c2)cc1-c1ccc(C(=O)Nc2ccncc2)cc1 [GSK1398468],%Inh,CHEK2; [1],0%
same,%Inh,CIT; [1],86%
same,%Inh,CLK1; [1],30%
same,%Inh,CLK2; [1],0%
same,%Inh,CLK3; [1],12%
same,%Inh,CLK4; [1],5%
same,%Inh,CSF1R-autoinhibited; [1],12%
same,%Inh,CSF1R; [1],78%
same,%Inh,CSK; [1],0%
same,%Inh,CSNK1A1L; [1],15%
same,%Inh,CSNK1A1; [1],0%
same,%Inh,CSNK1D; [1],57%
same,%Inh,CSNK1E; [1],19%
same,%Inh,CSNK1G1; [1],2%
same,%Inh,CSNK1G2; [1],0%
same,%Inh,CSNK1G3; [1],25%
same,%Inh,CSNK2A1; [1],0%
same,%Inh,CSNK2A2; [1],0%
same,%Inh,CTK; [1],0%
same,%Inh,DAPK1; [1],3%
COc1cc(Nc2nccc(N3CCC(NC(=O)Nc4cc(C)ccc4C)C3)n2)cc(OC)c1OC (centres unmarked) [GSK1379762],%Inh,CHEK2; [1],0%
same,%Inh,CIT; [1],11%
same,%Inh,CLK1; [1],32%
same,%Inh,CLK2; [1],6%
same,%Inh,CLK3; [1],0%
same,%Inh,CLK4; [1],29%
same,%Inh,CSF1R-autoinhibited; [1],0%
same,%Inh,CSF1R; [1],14%
same,%Inh,CSK; [1],0%
same,%Inh,CSNK1A1L; [1],17%
same,%Inh,CSNK1A1; [1],3%
same,%Inh,CSNK1D; [1],0%
same,%Inh,CSNK1E; [1],13%
same,%Inh,CSNK1G1; [1],1%
same,%Inh,CSNK1G2; [1],0%
same,%Inh,CSNK1G3; [1],22%
same,%Inh,CSNK2A1; [1],25%
same,%Inh,CSNK2A2; [1],0%
same,%Inh,CTK; [1],8%
same,%Inh,DAPK1; [1],0%
COc1cc2ncnc(Nc3ccc4nc(-c5ccccc5)[nH]c4c3)c2cc1OC.Cl [GW282450],%Inh,CHEK2; [1],26%
same,%Inh,CIT; [1],59%
same,%Inh,CLK1; [1],14%
same,%Inh,CLK2; [1],0%
same,%Inh,CLK3; [1],12%
same,%Inh,CLK4; [1],3%
same,%Inh,CSF1R-autoinhibited; [1],0%
same,%Inh,CSF1R; [1],3%
same,%Inh,CSK; [1],10%
same,%Inh,CSNK1A1L; [1],0%
same,%Inh,CSNK1A1; [1],0%
same,%Inh,CSNK1D; [1],6%
same,%Inh,CSNK1E; [1],24%
same,%Inh,CSNK1G1; [1],15%
same,%Inh,CSNK1G2; [1],0%
same,%Inh,CSNK1G3; [1],17%
same,%Inh,CSNK2A1; [1],5%
same,%Inh,CSNK2A2; [1],98.4%
same,%Inh,CTK; [1],0%
same,%Inh,DAPK1; [1],1%
NC(=O)c1nnc2ccccc2c1N,%Inh,CHEK2; [1],16%
same,%Inh,CIT; [1],7%
same,%Inh,CLK1; [1],51%
same,%Inh,CLK2; [1],17%
same,%Inh,CLK3; [1],1%
same,%Inh,CLK4; [1],1%
same,%Inh,CSF1R-autoinhibited; [1],0%
same,%Inh,CSF1R; [1],14%
same,%Inh,CSK; [1],0%
same,%Inh,CSNK1A1L; [1],38%
same,%Inh,CSNK1A1; [1],66%
same,%Inh,CSNK1D; [1],49%
same,%Inh,CSNK1E; [1],37%
same,%Inh,CSNK1G1; [1],9%
same,%Inh,CSNK1G2; [1],0%
same,%Inh,CSNK1G3; [1],43%
same,%Inh,CSNK2A1; [1],11%
same,%Inh,CSNK2A2; [1],24%
same,%Inh,CTK; [1],0%
same,%Inh,DAPK1; [1],2%
Cc1cccc(-c2nc(Nc3cccc(C(N)=O)c3)c3ccccc3n2)n1 [GW876019],%Inh,CHEK2; [1],0%
same,%Inh,CIT; [1],45%
same,%Inh,CLK1; [1],18%
same,%Inh,CLK2; [1],6%
same,%Inh,CLK3; [1],14%
same,%Inh,CLK4; [1],0%
same,%Inh,CSF1R-autoinhibited; [1],0%
same,%Inh,CSF1R; [1],0%
same,%Inh,CSK; [1],0%
same,%Inh,CSNK1A1L; [1],3%
same,%Inh,CSNK1A1; [1],37%
same,%Inh,CSNK1D; [1],8%
same,%Inh,CSNK1E; [1],15%
same,%Inh,CSNK1G1; [1],0%
same,%Inh,CSNK1G2; [1],0%
same,%Inh,CSNK1G3; [1],18%
same,%Inh,CSNK2A1; [1],30%
same,%Inh,CSNK2A2; [1],19%
same,%Inh,CTK; [1],13%
same,%Inh,DAPK1; [1],15%
Cc1ccc(NC(=O)Nc2cccc(C(F)(F)F)c2)cc1 [GSK955403],%Inh,CHEK2; 1 µM,0%
same,%Inh,CIT; 1 µM,29%
same,%Inh,CLK1; 1 µM,3%
same,%Inh,CLK2; 1 µM,36%
same,%Inh,CLK3; 1 µM,0%
same,%Inh,CLK4; 1 µM,0%
same,%Inh,CSF1R-autoinhibited; 1 µM,0%
same,%Inh,CSF1R; 1 µM,0%
same,%Inh,CSK; 1 µM,28%
same,%Inh,CSNK1A1L; 1 µM,0%
same,%Inh,CSNK1A1; 1 µM,0%
same,%Inh,CSNK1D; 1 µM,0%
same,%Inh,CSNK1E; 1 µM,0%
same,%Inh,CSNK1G1; 1 µM,0%
same,%Inh,CSNK1G2; 1 µM,1%
same,%Inh,CSNK1G3; 1 µM,0%
same,%Inh,CSNK2A1; 1 µM,1%
same,%Inh,CSNK2A2; 1 µM,0%
same,%Inh,CTK; 1 µM,0%
same,%Inh,DAPK1; 1 µM,18%
Cl.NC(=O)c1cccc(Nc2nccc(Nc3ccc(Oc4cccc(Cl)c4)c(Cl)c3)n2)c1 [GW659008],%Inh,CHEK2; [1],0%
same,%Inh,CIT; [1],19%
same,%Inh,CLK1; [1],13%
same,%Inh,CLK2; [1],0%
same,%Inh,CLK3; [1],10%
same,%Inh,CLK4; [1],17%
same,%Inh,CSF1R-autoinhibited; [1],22%
same,%Inh,CSF1R; [1],14%
same,%Inh,CSK; [1],17%
same,%Inh,CSNK1A1L; [1],16%
same,%Inh,CSNK1A1; [1],1%
same,%Inh,CSNK1D; [1],5%
same,%Inh,CSNK1E; [1],8%
same,%Inh,CSNK1G1; [1],0%
same,%Inh,CSNK1G2; [1],0%
same,%Inh,CSNK1G3; [1],17%
same,%Inh,CSNK2A1; [1],15%
same,%Inh,CSNK2A2; [1],19%
same,%Inh,CTK; [1],2%
same,%Inh,DAPK1; [1],0%
Cc1ccc(C(=O)Nc2ccc(Nc3ccnc4cc(-c5ccccn5)ccc34)cc2O)cc1.Cl [GW440146],%Inh,CHEK2; [1],4%
same,%Inh,CIT; [1],2%
same,%Inh,CLK1; [1],13%
same,%Inh,CLK2; [1],1%
same,%Inh,CLK3; [1],0%
same,%Inh,CLK4; [1],23%
same,%Inh,CSF1R-autoinhibited; [1],0%
same,%Inh,CSF1R; [1],35%
same,%Inh,CSK; [1],34%
same,%Inh,CSNK1A1L; [1],0%
same,%Inh,CSNK1A1; [1],0%
same,%Inh,CSNK1D; [1],7%
same,%Inh,CSNK1E; [1],23%
same,%Inh,CSNK1G1; [1],0%
same,%Inh,CSNK1G2; [1],0%
same,%Inh,CSNK1G3; [1],4%
same,%Inh,CSNK2A1; [1],0%
same,%Inh,CSNK2A2; [1],0%
same,%Inh,CTK; [1],0%
same,%Inh,DAPK1; [1],0%
Cc1cc(-c2ccc3c(c2)CC[C@@H](N[C@@H](C)c2ccccc2)C3)cnc1N.Cl [GW412617],%Inh,CHEK2; [1],6%
same,%Inh,CIT; [1],24%
same,%Inh,CLK1; [1],13%
same,%Inh,CLK2; [1],0%
same,%Inh,CLK3; [1],0%
same,%Inh,CLK4; [1],10%
same,%Inh,CSF1R-autoinhibited; [1],0%
same,%Inh,CSF1R; [1],27%
same,%Inh,CSK; [1],0%
same,%Inh,CSNK1A1L; [1],21%
same,%Inh,CSNK1A1; [1],6%
same,%Inh,CSNK1D; [1],35%
same,%Inh,CSNK1E; [1],12%
same,%Inh,CSNK1G1; [1],11%
same,%Inh,CSNK1G2; [1],0%
same,%Inh,CSNK1G3; [1],8%
same,%Inh,CSNK2A1; [1],2%
same,%Inh,CSNK2A2; [1],10%
same,%Inh,CTK; [1],13%
same,%Inh,DAPK1; [1],10%

# — article PMC5540273 (PLoS ONE, 2017)
